Data reported in PubChem BioAssay AID720648 (The Scripps Research Institute Molecular Screening Center, 2013).
Screen size: about 370,000 compounds; about 3,100 (0.84%) were called active. Many of the other results were omitted from the sample, so actives are more common in it than they were. Unmarked numbers belong to inactive results.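 Rule for the calls: active = inhibition above the mean of compounds lying between control limits plus 3 SD, set per campaign (cut at about 8.5% in these data); inactive = the rest.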

Target: Disintegrin and metalloproteinase domain-containing protein 17 (Homo sapiens) (UniProt P78536)
Sequence (P78536 215-824 limits assumed): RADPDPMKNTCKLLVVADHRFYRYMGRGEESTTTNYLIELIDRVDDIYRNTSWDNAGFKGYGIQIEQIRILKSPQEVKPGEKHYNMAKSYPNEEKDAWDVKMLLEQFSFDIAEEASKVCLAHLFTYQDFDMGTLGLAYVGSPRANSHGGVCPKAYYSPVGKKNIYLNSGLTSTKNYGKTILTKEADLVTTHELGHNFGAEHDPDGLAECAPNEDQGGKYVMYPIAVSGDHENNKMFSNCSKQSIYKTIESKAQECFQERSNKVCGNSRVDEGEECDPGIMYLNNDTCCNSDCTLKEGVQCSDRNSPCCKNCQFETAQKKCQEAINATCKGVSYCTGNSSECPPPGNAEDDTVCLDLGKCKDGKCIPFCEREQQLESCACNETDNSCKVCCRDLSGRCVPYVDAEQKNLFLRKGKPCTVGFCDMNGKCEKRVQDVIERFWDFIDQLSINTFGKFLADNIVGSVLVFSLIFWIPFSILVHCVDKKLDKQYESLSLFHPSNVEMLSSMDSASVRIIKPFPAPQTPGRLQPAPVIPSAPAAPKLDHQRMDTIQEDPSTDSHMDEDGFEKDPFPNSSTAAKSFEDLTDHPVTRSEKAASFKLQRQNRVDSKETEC
Test: inhibition of ADAM17 peptide cleavage – biochemical, QFRET, primary screen (AID 720648);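 note: 0% = DMSO-only wells as the low control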
Conditions: recombinant ADAM17, EDANS/DABCYL FRET peptide cleavage; at 6.95 µM; stronger effect = higher value

SMILES | inhibition
C=CCN1C(C(=O)OC)CN(Cc2cn(Cc3ccccc3)nn2)CCS1(=O)=O (centres undefined) | 1.41%
COC(=O)CC1CCc2cc(C)cc(C(CC(C)C)NC(=O)[C@H](CC(C)C)NC(=O)OCc3ccccc3)c2O1 (some centres undefined) | -2.33%
Cc1cc(NS(=O)(=O)c2ccc(NC(=O)CSc3nnc(SCc4ccc(F)cc4)s3)cc2)nc(C)n1 | 2.06%
N#Cc1ccc(OC[C@@H](O)CN2CCC(C(O)(c3ccccc3)c3ccccc3)CC2)c(F)c1 | 0.92%
COc1ccc(-c2cnc3c(c2)C(=O)N([C@H](C)CO)C[C@@H](C)[C@H](CN(C)Cc2ccccc2)O3)cc1 | 2.22%
COc1ccnc(C(=O)N2CCC(Oc3cccnc3)CC2)c1 | 1.66%
COC(=O)[C@]12C[C@H](CC(=O)NCCc3ccccc3OC)C(=O)N(Cc3ccco3)C1=C[C@H](C(C)C)O[C@@H]2C1CC1 | -2.62%
CCC(CO)Nc1cccc2c1S(=O)(=O)N(Cc1cn(Cc3ccccc3C(F)(F)F)nn1)Cc1ccccc1O2 (centres undefined) | -3.41%
C=CCN1[C@H](CC(C)C)COc2cccc(N3CCCC3)c2S1(=O)=O | -8.01%
Cc1nc(CNc2ncnc3ccc(-c4ccc5c(c4)OCO5)cc23)cs1 | -54.3%
COC(=O)N(C)C[C@@H]1OCc2cnnn2CCCC(=O)N([C@@H](C)CO)C[C@@H]1C | 8.71% (active)
COc1cc(/C=C/C(=O)n2cnc3ccccc32)cc(OC)c1OC | -11.9%
CC(=O)Nc1nc2ncccn2c1-c1ccc(C(F)(F)F)cc1 | -266%
O=C(NCCc1c[nH]c2ccccc12)OCc1cn(-c2c(F)cccc2F)nn1 | -1.78%
COC(C(=O)Nc1ccc(S(=O)(=O)Nc2ccc(C)c(C)c2)cc1)c1ccccc1 (centres undefined) | 9.01% (active)
CCOC(=O)c1cccc(NC(=O)CN(C)S(=O)(=O)c2ccc(-c3cocn3)s2)c1 | 9.31% (active)
Cc1ccc(C)c(OCCC(=O)Nc2cccc(S(=O)(=O)N3CCCC3)c2)c1 | 1.33%
CN(C(=O)c1cccc(NC(=O)Cc2ccc([N+](=O)[O-])cc2)c1)C1CCC1 | 3.46%
CCOC(=O)[C@@H]1[C@H]2COc3cc(OC)ccc3[C@@H]2N2C(=O)N(c3cccc(C)c3)C(=O)[C@@]12C | -2.53%
O=C(CSc1nnc(Nc2ccccc2F)s1)NC1CCCC1 | -2.83%
O=C1CC[C@@]23CCCN2C(=O)CCC[C@H]3[C@H]1Cc1ccccc1 | -7.14%
C=CCN1C(=O)[C@@H](CC(=O)NCCCOCCCC)[C@]2(C(=O)OCC)CCCCC/C=C/12 | -0.06%
Cc1ccc(-n2c(SCC(=O)Nc3ccc(S(=O)(=O)Nc4nccs4)cc3)nnc2-c2ccccn2)cc1 | 2.5%
Cc1ccccc1NC(=O)Cn1nnc(-c2ccccc2F)n1 | 1.5%
O=c1c2ccccc2ccc2ccc(P(=O)(O)O)cc12 | -16.1%

SMILES | inhibition
Cc1ccc(Cn2cc(CN3[C@@H](C)COc4cc(Br)ccc4S3(=O)=O)nn2)cc1 | -2.3%
COc1cc(C(=O)NNC(=O)c2ccc(S(=O)(=O)N3CCCCC3)cc2)cc(OC)c1OC | 0.14%
Cc1ccc2[nH]cc(CCNC(=O)C3CCCCC3)c2c1 | 0.5%
COc1ccc(Cl)cc1NC(=O)COC(=O)C(CC(C)C)N1C(=O)C2CC=CCC2C1=O (centres undefined) | 18.9% (active)
COc1ccc([C@@H]2[C@@H]3C(=O)N(C(C)(C)C)C(=O)[C@@H]3[C@]3(Cc4ccccc4)C(=O)N(c4cccc(Br)c4)C(=O)N23)cc1 | 13.1% (active)
COCCNC(=O)c1ccc(-n2c(SCc3cccnc3)nc3ccccc3c2=O)cc1 | -0.26%
CCOC(=O)[C@]12CCCCC/C=C\1N(Cc1ccc(OC)cc1)C(=O)[C@H]2CC(=O)NCCCN1CCCC1=O | 5.47%
CCOC(=O)N1CCN(C(=O)C[C@@H]2C(=O)N(CCc3ccc(Cl)cc3)C3=CCCC[C@]32C(=O)OCC)CC1 | -1.27%
O=C1Nc2ccccc2OC1CC(=O)N1CCCCCCC1 (centres undefined) | -1.23%
COc1ccc(/C=C/C(=O)OCC(=O)N2CCN(S(=O)(=O)c3ccc(C)cc3C)CC2)cc1OC | -6.61%
COc1ccc(NS(=O)(=O)c2ccc(O)c(C(=O)OCC(=O)NC3CCCCC3)c2)cc1 | -2.64%
COc1ccc(OCC(=O)OCC(=O)Nc2ccc(S(=O)(=O)N3CCCCC3)cc2)cc1 | -0.04%
COc1cccc2c(O)cc(=O)n(C)c12 | -4.7%
COc1ccc(C(N)c2csc(NC(=O)Nc3cccc(C(F)(F)F)c3)n2)cc1 (centres undefined) | 13.7% (active)
CCOC(=O)[C@]12CCCC=C1N(Cc1ccc(OC)cc1)C(=O)[C@@H]2CC(=O)NCc1cccs1 | -2.4%
COC(=O)[C@]12C[C@H](CC(=O)NCc3ccccc3)C(=O)N(CCc3ccc(OC)c(OC)c3)C1=C[C@H](C(C)(C)C)O[C@@H]2C | 7.1%
COc1ccc(Cn2cc(CN3[C@@H](CC(C)C)COc4cc(Br)ccc4S3(=O)=O)nn2)cc1 | 1.7%
O=C(CSc1nnc(COc2ccccc2)n1-c1ccc(Cl)cc1)Nc1ccc2c(c1)OCO2 | 1.36%
COc1cc(C2CC(=O)N3CN(Cc4ccccc4)CSC3=C2C#N)ccc1OCc1ccccc1 (centres undefined) | 10.2% (active)
Cn1nc(C(F)(F)F)c2cc(NC(=O)OCC(C)(C)C)sc21 | 8.91% (active)
COc1ccc(C2C(C#N)=C(N)Oc3n[nH]c(C)c32)cc1CN1CCN(c2ccc(F)cc2)CC1 (centres undefined) | 0.41%
Cc1nc2ccc(C(=O)N3CCN(C(=O)C(C)(C)C)CC3)cc2n1C1CCCC1 | 3.54%
COc1cc(NC(=O)c2cc(-c3ccc(F)cc3OC(C)C)n[nH]2)cc(OC)c1OC | 3.11%
CCn1c(Cc2cccs2)nnc1SCC(=O)c1ccc(C)cc1 | 9.16% (active)
COC(=O)c1c(C)[nH]c(C(=O)NCCc2ccc(S(N)(=O)=O)cc2)c1C | -14.5%

SMILES | inhibition
C[C@@H]1ON(C)[C@H]2C[C@H]3c4[nH]c5cccc(-c6ccc7c(c6)OCO7)c5c4CCN3C[C@@H]12 | -16.2%
COc1ccc(CN2C/C(=C/c3ccccc3)N3C(=O)C[C@@H](c4ccccc4)N=C23)c(OC)c1 | 4.01%
Cc1cccc(OCCC(=O)OCc2csc(CC(=O)Nc3ccccc3C)n2)c1 | -0.41%
O=C1CCC(C(=O)OCC(=O)Nc2ccc(OC(F)F)cc2)=NN1 | 5.95%
COc1ccc(C(=O)NN2C(=O)C3C(c4ccccc4)C=CC(c4ccccc4)C3C2=O)cc1 (centres undefined) | 13.9% (active)
CCOc1cc(C(=S)N2CCOCC2)ccc1OS(=O)(=O)c1ccc(Br)cc1 | -3.87%
O=C(COC(=O)CCCSc1nc2ccccc2[nH]1)Nc1ccc(Oc2ccccc2)cc1 | 10.8% (active)
O=C(COC(=O)c1ccc2c(c1)OCCO2)NCc1ccccc1Cl | -2.66%
COc1ccc(Cn2cc(CN3CCS(=O)(=O)N(Cc4ccc(-c5cccc(Cl)c5)cc4)C(C)C3=O)nn2)cc1 (centres undefined) | 10% (active)
CCn1c(SCC(=O)c2ccc(Cl)s2)nnc1-c1cccs1 | -2.07%
CCC(=O)Nc1ccc2c(c1)C(=O)N(C)[C@H]1CC[C@H](CC(=O)NCCOC)O[C@@H]1CO2 | -1.85%
CCCCCN1CCCCC(NC(=O)C(C)CCC)C1=O (centres undefined) | -3.79%
CCN1C(=O)[C@H]2[C@@H](c3ccc(C(F)(F)F)cc3)N[C@]3(CCCN(Cc4ccc(Br)cc4)C3=O)[C@H]2C1=O | 0.02%
O=C(COc1cc(Cl)c(Cl)cc1Cl)NC(=O)NC1CCCC1 | -3.67%
CC(=O)C1(C(=O)Nc2nccs2)CC(c2ccccc2C(F)(F)F)=NO1 (centres undefined) | -1.77%
CCN=C1SC(CC(=O)Nc2ccc(C)cc2)C(=O)N1CC (centres undefined) | -7.43%
CCCCn1ccnc1C(=O)c1cccc(S(=O)(=O)N2c3ccccc3CC2C)c1 (centres undefined) | 11.1% (active)
O=C(Nc1cc(Cl)cc(Cl)c1)OCCN1CCCC12CCC(c1ccccc1)CC2 (centres undefined) | 1.56%
Cc1ccccc1C(=O)O | -1.22%
CC(C)(C)c1ccc(S(=O)(=O)NCC2CCN(C(=O)C(=O)c3cc4ccccc4o3)CC2)cc1 | 9.75% (active)
C#CCN(C[C@@H]1[C@@H](OC(=O)NC2CC2)[C@@H](OC(=O)NC2CC2)Cn2c(=O)ccc(=O)n21)S(=O)(=O)c1ccc(C)cc1 | -1.79%
C=CCn1c(SCC(=O)Nc2ccc(NC(C)=O)cc2)nc2sc(C)c(C)c2c1=O | -2.65%
CC(c1ccc(N)cc1)c1cn(C)c2ccccc12 (centres undefined) | 1.58%
Cc1cc(C)cc(NC(=S)NCCc2c[nH]c3ccccc23)c1 | 16.1% (active)
